Assay results reported in PubChem BioAssay (EPA / NIEHS).
Active and inactive are the calls of the source. How the source made its calls: active means hit-call score of the fitted dose curve at least 0.9, where 1 is the maximum; inactive means score below 0.9.

Assays:
[1] = APR_HepG2_NuclearSize_72hr: Apredica 72-hour HepG2 Assay for Nuclear Size (AID 2282925); conditions: high-content imaging, actives raise or lower the signal
Procedure, shortened: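 HepG2; cpd 0.39–200 uM, 10 conc, duplicate; 72 h; DMSO 0.5% v/v; fix 3.7% formaldehyde 30 min RT; Triton permeabilization; Hoechst 2 ug/mL; HCS imaging 20x; nuclear diameter; gain/loss fit vs DMSO.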

[2] = ATG_CRE_CIS: Attagene CIS-FACTORIAL HepG2 Assay for human cAMP Responsive Element (CRE) binding protein 3 (AID 2282926); conditions: HepG2 CRE cis-reporter, Attagene multiplexed mRNA; actives raise or lower the signal
Procedure, shortened: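 HepG2 cells transiently transfected with a multiplexed reporter library (CRE-driven unit among them) were dosed for 24 h. Reporter mRNA was quantified by RT-PCR, fluorescent labelling, HpaI digestion and capillary electrophoresis, with bidirectional fitting against DMSO baseline.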

[3] = molecular target: CCAAT/enhancer-binding protein beta (Homo sapiens) (UniProt P17676); assay: ATG_C_EBP_CIS: Attagene CIS-FACTORIAL HepG2 Assay for human CCAAT/Enhancer Binding Protein (C/EBP) beta (AID 2282927); conditions: HepG2 Attagene cis-factorial transcription factor reporter; actives raise or lower the signal
Procedure, shortened: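 Endogenous transcription factor activity in human liver HepG2 cells is inferred from induction of a CEBPB-linked reporter mRNA. Exposure lasts 24 h; activity is fitted in both directions relative to DMSO.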

[4] = ATG_CMV_CIS: Attagene CIS-FACTORIAL HepG2 Assay for human CMV (Internal Marker) (AID 2282928); conditions: HepG2 CMV promoter reporter, transcription factor profiling; actives raise or lower the signal;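 further: endpoint acts as a background internal control marker rather than a target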
Procedure, shortened: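 After transient transfection of HepG2 with reporter transcription units driven by cis-regulatory promoters, cells receive test chemical for 24 h. Labeled reporter amplicons, digested with HpaI, are sized and quantified by capillary electrophoresis against DMSO.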

[5] = ATG_DR4_LXR_CIS: Attagene CIS-FACTORIAL HepG2 Assay for human Liver X Receptor (LXR), DR4 submotif (AID 2282929); conditions: HepG2 Attagene DR4 cis-reporter, mRNA transcription; actives raise or lower the signal
Procedure, shortened: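 HepG2, transient MRTU transfection, cis-element (DR4) promoter; 24 h compound exposure; total RNA → oligo(dT) RT → PCR → 6-FAM primer extension → HpaI cut → CE. Gain/loss vs DMSO, bidirectional fit.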

[6] = molecular target: Aryl hydrocarbon receptor (Homo sapiens) (UniProt P35869); assay: ATG_Ahr_CIS: Attagene CIS-FACTORIAL HepG2 Assay for human Aryl Hydrocarbon Receptor (Ahr) (AID 2282930); conditions: HepG2 AhR cis-factorial reporter transcription; actives raise or lower the signal
Procedure, shortened: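 Transient MRTU transfection of HepG2 → 24 h compound exposure → total RNA, oligo(dT) RT → PCR, 6-FAM extension, HpaI cut → CE fluorescence. DMSO = baseline; bidirectional curve fit.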

[7] = ATG_AP_1_CIS: Attagene CIS-FACTORIAL HepG2 Assay for human Activator Protein 1 (AP-1) (AID 2282931); conditions: HepG2 Attagene cis-factorial AP-1 reporter mRNA; actives raise or lower the signal
Procedure, shortened: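 Transient MRTU transfection of HepG2 → 24 h chemical treatment → RNA isolation, RT-PCR, 6-FAM labelling, HpaI digest → capillary electrophoresis. Fit: bidirectional, DMSO negative control.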

[8] = ATG_AP_2_CIS: Attagene CIS-FACTORIAL HepG2 Assay for human Activator Protein 2 (AP-2) (AID 2282932); conditions: HepG2 AP-2 cis-reporter, Attagene transcription factor profiling; actives raise or lower the signal
Procedure, shortened: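 Step one: transient transfection of HepG2 with reporter transcription units. Step two: 24 h chemical exposure. Step three: RNA extraction, RT-PCR, labelled fragment analysis by capillary electrophoresis; DMSO serves as baseline.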

[9] = ATG_BRE_CIS: Attagene CIS-FACTORIAL HepG2 Assay for human Bone Morphogenetic Protein (BMP) Response Element (BRE) (AID 2282933); conditions: HepG2 BMP response element reporter, Attagene transcription factor profiling; actives raise or lower the signal
Procedure, shortened: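 After a 24 h chemical treatment, transiently transfected HepG2 cells were lysed for RNA; reporter transcripts were quantified by fluorescent RT-PCR and capillary electrophoresis, normalised to DMSO.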

[10] = molecular target: Transcription factor E2F1 (Homo sapiens) (UniProt Q01094); assay: ATG_E2F_CIS: Attagene CIS-FACTORIAL HepG2 Assay for human E2F Transcription Factor 1 (AID 2282935); conditions: HepG2 Attagene cis-reporter, E2F reporter RNA transcripts; actives raise or lower the signal
Procedure, shortened: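 Total RNA from 24 h-treated, reporter-transfected HepG2 cells undergoes DNase I treatment, oligo(dT) reverse transcription, PCR and 6-FAM primer extension before capillary electrophoresis.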

[11] = ATG_E_Box_CIS: Attagene CIS-FACTORIAL HepG2 Assay for human Enhancer Box (E-box) (AID 2282936); conditions: HepG2 E-box cis-reporter transcription, actives raise or lower the signal
Procedure, shortened: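 DMSO served as negative control and baseline for bidirectional fitting. Human hepatoma HepG2 cells, transiently transfected with cis-reporter constructs, were dosed 24 h; reporter mRNA read by RT-PCR and capillary electrophoresis.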

[12] = ATG_M_61_CIS: Attagene CIS-FACTORIAL HepG2 Assay for M61 Transcription Factor (Internal Marker) (AID 2282937); conditions: HepG2 Attagene CIS-FACTORIAL M61 internal marker reporter; actives raise or lower the signal
Procedure, shortened: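 Human liver HepG2, transient MRTU transfection (cis promoter elements), 24 h compound. Total RNA → oligo(dT) RT → PCR → FAM label → HpaI → CE. Internal background marker; bidirectional fitting, DMSO = baseline.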

[13] = ATG_EGR_CIS: Attagene CIS-FACTORIAL HepG2 Assay for human Early Growth Response 1 (EGR1) (AID 2282938); conditions: HepG2 Attagene CIS-FACTORIAL EGR reporter mRNA; actives raise or lower the signal
Procedure, shortened: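 Transient transfection of human HepG2 with multiple cis-regulated reporter units, chemical exposure 24 h, total RNA isolated. Reverse transcription, PCR, fluorescent labelling and capillary electrophoresis quantify reporter transcripts; activity fitted bidirectionally against DMSO.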

[14] = ATG_M_19_CIS: Attagene CIS-FACTORIAL HepG2 Assay for M19 Transcription Factor (Internal Marker) (AID 2282939); conditions: HepG2 Attagene CIS-FACTORIAL M19 internal marker reporter; actives raise or lower the signal
Procedure, shortened: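 In this multiplexed cell assay, transiently transfected HepG2 reporter units report endogenous transcription-factor activity; after 24 hours of treatment, labelled reporter cDNA fragments are quantified by capillary electrophoresis and fitted bidirectionally against DMSO.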

[15] = ATG_ERE_CIS: Attagene CIS-FACTORIAL HepG2 Assay for Estrogen Response Element (ERE) (AID 2282940); conditions: HepG2 ERE cis-reporter, Attagene RNA transcript; actives raise or lower the signal
Procedure, shortened: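 Measuring endogenous transcription factor output, the assay doses transfected HepG2 cells for 24 hours and quantifies reporter transcripts by fluorescent RT-PCR and capillary electrophoresis, with DMSO as baseline.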

[16] = ATG_Ets_CIS: Attagene CIS-FACTORIAL HepG2 Assay for human Erythroblast Transformation Specific (ETS) (AID 2282941); conditions: HepG2 ETS cis-reporter transcription, actives raise or lower the signal
Procedure, shortened: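 Human HepG2 hepatoma cells were transiently transfected with promoter-driven reporter constructs and treated for 24 hours. Reporter transcripts were quantified by RT-PCR with fluorescent primer extension; bidirectional curve fitting used DMSO as reference.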

[17] = molecular target: Hepatocyte nuclear factor 3-beta (Homo sapiens) (UniProt Q9Y261); assay: ATG_FoxA2_CIS: Attagene CIS-FACTORIAL HepG2 Assay for human Forkhead box A2 (FOXA2) (AID 2282942); conditions: HepG2 cis-reporter transcription factor activity, 24 h; actives raise or lower the signal
Procedure, shortened: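 Transient MRTU transfection of HepG2 liver cells; 24 h treatment; total RNA → oligo(dT) RT → PCR → FAM primer extension → HpaI cut → CE. Bidirectional fit vs DMSO.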

[18] = ATG_FoxO_CIS: Attagene CIS-FACTORIAL HepG2 Assay for human Forkhead box O (FoxO) (AID 2282943); conditions: HepG2 Attagene cis-reporter, FoxO element, mRNA; actives raise or lower the signal
Procedure, shortened: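 HepG2, transient MRTU transfection (cis element, endogenous TFs). Dose 24 h. TriZol RNA → oligo(dT) RT → PCR → 6-FAM primer extension → HpaI cut → CE. Gain/loss vs DMSO.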

[19] = ATG_GATA_CIS: Attagene CIS-FACTORIAL HepG2 Assay for human GATA Binding Protein (AID 2282944); conditions: HepG2 GATA cis-element reporter, Attagene multiplex mRNA; actives raise or lower the signal
Procedure, shortened: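 Measures endogenous transcription factor-driven reporter mRNA in HepG2 cells transiently carrying cis-regulated constructs. 24 h dosing; RNA via oligo(dT) reverse transcription, PCR, HpaI digestion, capillary electrophoresis; fitted relative to DMSO.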

[20] = molecular target: Retinoic acid receptor alpha (Homo sapiens) (UniProt P10276); assay: ATG_DR5_RAR_CIS: Attagene CIS-FACTORIAL HepG2 Assay for human Retinoic Acid Receptor Alpha (RARE), DR5 submotif (AID 2282934); conditions: HepG2 Attagene cis-factorial RARE DR5 reporter, mRNA; actives raise or lower the signal
Procedure, shortened: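 Transient MRTU transfection of HepG2; 24 h compound treatment; TriZol RNA, oligo(dT) RT, PCR, FAM labelling, capillary electrophoresis. Bidirectional fit vs DMSO. Endogenous TF activity at DR5 RARE.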

Measured: AC50

Sequence of Transcription factor E2F1 (Homo sapiens) (Q01094 whole entry, looked up): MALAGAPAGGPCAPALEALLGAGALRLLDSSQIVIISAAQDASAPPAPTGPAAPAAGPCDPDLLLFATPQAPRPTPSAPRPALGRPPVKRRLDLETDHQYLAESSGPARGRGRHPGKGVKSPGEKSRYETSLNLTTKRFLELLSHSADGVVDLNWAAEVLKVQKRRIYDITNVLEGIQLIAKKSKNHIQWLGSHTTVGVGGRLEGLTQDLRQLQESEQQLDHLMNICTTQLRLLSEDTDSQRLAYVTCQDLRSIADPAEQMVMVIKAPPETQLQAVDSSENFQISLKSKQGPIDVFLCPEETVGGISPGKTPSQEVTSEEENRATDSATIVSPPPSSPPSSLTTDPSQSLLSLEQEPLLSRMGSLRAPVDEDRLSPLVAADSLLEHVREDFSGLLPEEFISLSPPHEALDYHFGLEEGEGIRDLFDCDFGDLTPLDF
Sequence of Hepatocyte nuclear factor 3-beta (Homo sapiens) (Q9Y261 whole entry, looked up): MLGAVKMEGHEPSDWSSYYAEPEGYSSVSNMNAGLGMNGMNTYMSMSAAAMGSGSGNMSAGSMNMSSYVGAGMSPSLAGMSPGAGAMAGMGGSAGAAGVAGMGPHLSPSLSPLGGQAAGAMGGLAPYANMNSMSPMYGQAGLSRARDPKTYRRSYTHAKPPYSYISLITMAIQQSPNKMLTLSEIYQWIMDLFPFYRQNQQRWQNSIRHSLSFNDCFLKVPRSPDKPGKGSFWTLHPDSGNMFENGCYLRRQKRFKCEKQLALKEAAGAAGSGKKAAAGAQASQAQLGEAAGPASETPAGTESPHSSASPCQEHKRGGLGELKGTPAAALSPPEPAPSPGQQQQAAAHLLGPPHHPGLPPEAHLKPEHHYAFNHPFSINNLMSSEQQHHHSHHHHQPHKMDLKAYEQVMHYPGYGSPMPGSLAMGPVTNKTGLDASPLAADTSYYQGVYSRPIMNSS
Sequence of Aryl hydrocarbon receptor (Homo sapiens) (P35869 whole entry, looked up): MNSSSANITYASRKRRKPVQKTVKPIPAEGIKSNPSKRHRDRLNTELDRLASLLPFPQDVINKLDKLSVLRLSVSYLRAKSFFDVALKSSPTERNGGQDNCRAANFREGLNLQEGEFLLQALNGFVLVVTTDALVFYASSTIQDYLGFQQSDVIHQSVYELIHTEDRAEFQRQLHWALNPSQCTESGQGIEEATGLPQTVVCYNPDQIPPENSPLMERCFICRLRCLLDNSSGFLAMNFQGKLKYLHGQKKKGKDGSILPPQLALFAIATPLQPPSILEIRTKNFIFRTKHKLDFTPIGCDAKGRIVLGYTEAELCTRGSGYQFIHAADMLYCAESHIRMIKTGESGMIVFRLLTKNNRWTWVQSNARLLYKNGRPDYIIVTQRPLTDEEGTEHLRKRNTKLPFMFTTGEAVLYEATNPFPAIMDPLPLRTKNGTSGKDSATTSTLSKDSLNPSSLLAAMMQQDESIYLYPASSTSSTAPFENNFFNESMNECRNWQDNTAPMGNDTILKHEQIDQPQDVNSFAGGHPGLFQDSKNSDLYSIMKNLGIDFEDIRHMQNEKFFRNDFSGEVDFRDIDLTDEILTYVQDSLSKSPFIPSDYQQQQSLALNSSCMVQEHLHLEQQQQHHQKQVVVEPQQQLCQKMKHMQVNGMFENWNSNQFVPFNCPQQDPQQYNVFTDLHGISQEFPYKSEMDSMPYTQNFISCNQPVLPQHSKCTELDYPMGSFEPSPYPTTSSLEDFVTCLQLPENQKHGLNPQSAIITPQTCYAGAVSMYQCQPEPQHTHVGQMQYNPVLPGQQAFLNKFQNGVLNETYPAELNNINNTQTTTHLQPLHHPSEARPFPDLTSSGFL
Sequence of CCAAT/enhancer-binding protein beta (Homo sapiens) (P17676 whole entry, looked up): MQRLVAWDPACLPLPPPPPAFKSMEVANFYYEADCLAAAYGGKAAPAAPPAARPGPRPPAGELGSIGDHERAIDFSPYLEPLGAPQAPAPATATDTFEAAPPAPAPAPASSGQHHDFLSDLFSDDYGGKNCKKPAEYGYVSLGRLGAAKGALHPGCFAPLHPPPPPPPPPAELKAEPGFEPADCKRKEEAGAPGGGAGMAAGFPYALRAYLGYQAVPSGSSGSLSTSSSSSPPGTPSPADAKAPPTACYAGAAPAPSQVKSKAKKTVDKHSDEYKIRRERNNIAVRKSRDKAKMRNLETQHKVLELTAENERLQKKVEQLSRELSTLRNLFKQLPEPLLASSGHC
Sequence of Retinoic acid receptor alpha (Homo sapiens) (P10276 whole entry, looked up): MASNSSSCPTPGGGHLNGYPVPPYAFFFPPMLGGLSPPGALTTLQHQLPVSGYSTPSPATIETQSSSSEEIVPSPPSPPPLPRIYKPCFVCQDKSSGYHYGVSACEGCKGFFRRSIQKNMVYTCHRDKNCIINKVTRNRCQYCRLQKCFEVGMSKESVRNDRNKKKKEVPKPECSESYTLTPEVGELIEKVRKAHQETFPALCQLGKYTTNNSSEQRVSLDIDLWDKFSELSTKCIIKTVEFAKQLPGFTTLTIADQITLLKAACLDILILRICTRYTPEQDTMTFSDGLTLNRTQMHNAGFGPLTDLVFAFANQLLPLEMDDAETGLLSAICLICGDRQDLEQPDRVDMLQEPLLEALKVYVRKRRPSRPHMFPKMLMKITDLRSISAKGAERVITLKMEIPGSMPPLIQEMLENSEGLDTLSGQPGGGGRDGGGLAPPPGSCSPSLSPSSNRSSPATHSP

CCSC(=O)N1CCCCCC1
inactive: [1] | [2] | [3] | [4] | [5] | [6] | [7] | [8] | [9] | [10] | [11] | [12] | [13] | [14] | [15] | [16] | [17] | [18] | [19]

CCCCC(C#N)(Cn1cncn1)c1ccc(Cl)cc1 (stereo not drawn)
inactive: [1] | [2] | [3] | [4] | [5] | [6] | [7] | [8] | [9] | [10] | [11] | [12] | [13] | [14] | [15] | [16] | [17] | [18] | [19]

CCCCOCN(C(=O)CCl)c1c(CC)cccc1CC
inactive: [1] | [4] | [5] | [6] | [7] | [8] | [9] | [10] | [11] | [12] | [13] | [14] | [15] | [16] | [17] | [18] | [19]
active: [2] 0.654 µM | [3] 0.647 µM

CC(C)Oc1cccc(NC(=O)c2ccccc2C(F)(F)F)c1
inactive: [1] | [5] | [8] | [10] | [11] | [12] | [13] | [14] | [16] | [17] | [18] | [19]
active: [2] 13.6 µM | [3] 5.21 µM | [4] 41.8 µM | [6] 22.2 µM | [9] 9.92 µM | [15] 13.3 µM

O=C(Nc1ccccc1-c1ccc(Cl)cc1)c1cccnc1Cl
inactive: [1] | [2] | [4] | [5] | [6] | [8] | [9] | [20] | [10] | [11] | [12] | [13] | [14] | [15] | [16] | [17] | [18] | [19]
active: [3] 10.3 µM

CNC(=O)N(C)c1nnc(C(C)(C)C)s1
inactive: [1] | [2] | [3] | [4] | [5] | [6] | [7] | [8] | [9] | [10] | [11] | [12] | [13] | [14] | [15] | [16] | [17] | [18] | [19]
